This passage reports composite z-score and composite Z-score results from PubChem BioAssay.

Molecules are shown by their SMILES. Activity calls are given as the source filed them.

The target of one assay is Albumin (Bos taurus) (UniProt P02769). As to the kind of experiment: compounds binding labelled BSA control protein – biochemical, small-molecule microarray, Alexa647 label, 635/667 nm fluorescence, artefact control for SMM control protein annotation, profiling panel (AID 1118).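 Note: score merges 667 nm emission intensity and signal-to-noise per printed compound spot.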 The note with it: BSA-A647 binding, fluorescence 635 nm, higher = more signal.
Albumin (Bos taurus), sequence (P02769 whole entry, looked up): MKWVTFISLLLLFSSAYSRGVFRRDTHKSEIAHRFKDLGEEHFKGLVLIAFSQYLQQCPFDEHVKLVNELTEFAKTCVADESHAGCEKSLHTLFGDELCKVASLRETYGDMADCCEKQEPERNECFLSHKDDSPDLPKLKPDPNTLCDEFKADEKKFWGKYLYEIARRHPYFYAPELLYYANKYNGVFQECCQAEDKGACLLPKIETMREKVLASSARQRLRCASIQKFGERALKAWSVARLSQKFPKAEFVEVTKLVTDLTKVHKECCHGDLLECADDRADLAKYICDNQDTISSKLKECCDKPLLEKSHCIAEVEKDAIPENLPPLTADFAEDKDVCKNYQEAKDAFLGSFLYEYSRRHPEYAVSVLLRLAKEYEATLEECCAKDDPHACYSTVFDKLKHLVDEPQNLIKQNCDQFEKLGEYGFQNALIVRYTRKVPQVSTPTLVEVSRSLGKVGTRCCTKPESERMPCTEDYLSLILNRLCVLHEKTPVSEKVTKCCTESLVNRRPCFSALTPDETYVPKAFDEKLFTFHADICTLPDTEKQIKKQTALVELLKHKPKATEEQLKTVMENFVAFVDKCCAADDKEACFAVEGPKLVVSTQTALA
Assay [1] in a line: probe aXIP binding to arrayed compounds – biochemical, NeuroSMM set, 635/667 nm fluorescence, primary screen (AID 1119).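 Note: probe is the protein aXip251-270 applied at 1 µg/mL to compound-printed slides; binding of probe to printed compounds measured as 667 nm fluorescence plus signal to noise.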 The note with it: small-molecule microarray, higher = more signal, called active from +8 up or from −8 down.
Assay [2] can be described thus: probe aNOTCH3 binding on compound microarray – biochemical, small-molecule microarray, 635/667 nm fluorescence, primary screen (AID 1120).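 Note: probe is a biotin-tagged antibody raised against NOTCH3 rather than NOTCH3 protein; score merges spot fluorescence near 667 nm with spot signal to noise.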 The note with it: higher = more signal.
A short description of assay [3]: probe aNOTCH2 binding on compound microarray – biochemical, small-molecule microarray, 635/667 nm fluorescence, primary screen (AID 1121).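 Note: score merges feature fluorescence read at 667 nm with its signal to noise.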 The following applies: higher = more signal.
Assay [4] deals with Carbonic anhydrase 2 (Homo sapiens) (UniProt P00918). As to the kind of experiment: compounds binding carbonic anhydrase 2 – biochemical, small-molecule microarray, Alexa647-labelled CAII, profiling panel (AID 1122). The following applies: CAII-A647 binding fluorescence, higher = more signal.
The nature of assay [5]: COS7 lysate on small-molecule microarray, probe aHis, 635 nm (AID 1123).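 Note: z-score combines 667nm fluorescence intensity with signal-to-noise per printed compound spot.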 The note with it: COS7 cell lysate, fluorescence, higher = more signal.
Assay [6] in a line: probe aLAP1 signal on lysate-treated microarray – cell lysate, small-molecule microarray, COS7 lysate, primary screen (AID 1124).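 Note: lysate comes from COS7 cells expressing LAP1 and is applied at 0.3 µg/mL; score merges spot fluorescence near 667 nm with signal-to-noise over triplicate slides.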 The following applies: probe aLAP1, fluorescence, higher = more signal.
For another assay, the system named is Sam68 (KHDRBS1). Description: compounds binding KHDRBS1 protein – biochemical, small-molecule microarray, 635 nm fluorescence, primary screen (AID 1125).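 Note: score merges 667 nm channel intensity with signal to noise over triplicate slides.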 The following applies: higher = more signal.
Assay [7] relates to Chordin-like protein 2 (CHRDL2). Description: compounds binding chordin-like 2 – biochemical, small-molecule microarray, 635 nm fluorescence, primary screen (AID 1126).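 Note: printed compound slides probed with Chrdl2 protein at 4 µg/mL for 1 h at 4 C; score merges 667 nm emission intensity with signal to noise over three replicate slides.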 The following applies: fluorescence 635 nm, higher = more signal.
For assay [8], the target named is Concanavalin-A (Canavalia ensiformis) (UniProt P02866). As to the kind of experiment: compounds binding concanavalin A lectin – biochemical, small-molecule microarray, Alexa647 label, 635 nm, artefact control for SMM control protein annotation, primary screen (AID 1127).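 Note: z combines 667 nm emission intensity with signal-to-noise across three replicate slides.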 The note with it: ConA-A647 binding fluorescence, higher = more signal.
Concanavalin-A (Canavalia ensiformis), sequence (P02866 whole entry, looked up): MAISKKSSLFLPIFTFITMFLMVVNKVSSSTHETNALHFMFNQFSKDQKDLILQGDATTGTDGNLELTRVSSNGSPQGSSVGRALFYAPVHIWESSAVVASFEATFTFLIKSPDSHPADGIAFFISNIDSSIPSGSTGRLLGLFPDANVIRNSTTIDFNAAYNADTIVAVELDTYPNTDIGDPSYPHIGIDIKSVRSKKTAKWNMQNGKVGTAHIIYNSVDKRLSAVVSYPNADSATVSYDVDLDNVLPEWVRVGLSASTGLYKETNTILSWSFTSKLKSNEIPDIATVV

As for `CCCNC(=O)OC[C@H]1O[C@H](CCON=C(C)C)C=C[C@@H]1Oc1ccc(OC)cc1`, the composite z-score is 0.317 with Albumin (Bos taurus); 0.154 in assay [2]; -0.0877 in assay [3]; 0.0464 in assay [4]; 0.857 in [5]; -0.384 in assay [6]. In addition, the figures for the composite z-score (in the assay on Sam68 (KHDRBS1); in assay [7]; in [8]) were -0.209, -0.186 and 0.853, respectively. Further, the composite Z-score in [1] was -0.0154 (inactive).
As for `O=C(NN=C1C[C@@H](O)[C@@H](O)[C@@H]2[C@@H]3C(=O)N(Cc4ccccc4)C(=O)[C@@H]3CC[C@@H]12)OCc1ccccc1`, the composite z-score was -0.225 with Albumin (Bos taurus); 0.0591 in assay [2]; -0.129 in assay [3]; -0.362 in assay [4]; -0.723 in assay [5]; -0.169 in assay [6]. The composite z-score in the assay on Sam68 (KHDRBS1) was -0.917; in [7], 0.476; in assay [8] it was -0.292. The composite Z-score in assay [1] was 0.586 (inactive).
Consider `CC(C)=CCCC(C)=CCON=C1C[C@@H](O)[C@@H](O)[C@@H]2[C@@H]3C(=O)N(c4ccc(F)cc4F)C(=O)[C@@H]3CC[C@@H]12`, for which the composite z-score was 0.572 in the assay with Albumin (Bos taurus); 0.0459 in assay [2]; -0.14 in [3]; 0.29 in assay [4]; -0.217 in assay [5]; 0.233 in assay [6]. Also, the values for the composite z-score (in the assay with Sam68 (KHDRBS1); in [7]; in assay [8]) were 0.51, 1.38 and 0.339, respectively. The composite Z-score in assay [1] was 0.262 (inactive).
Turning to `COC(=O)CC=C[C@@H](C)[C@@H](C=NO[C@@H](C)c1cc(-c2c(C)cc(C)cc2C)no1)NS(=O)(=O)c1ccc(C)cc1`, the composite z-score with Albumin (Bos taurus) was -0.356; in [2] it was -0.197; in assay [3], -0.115; in assay [4] it was -0.6; in [5] it was -0.238; in [6], -0.565. The composite z-score with Sam68 (KHDRBS1) was -0.723; in assay [7], -0.674; in assay [8], -0.985. Further, the composite Z-score in [1] was -0.136 (inactive).
`COC(=O)[C@@H]1CC[C@H](C)[C@@H](c2ccc(C)cc2)N1C(=O)c1ccc(C=NOC[C@@H](C)[C@H](OCc2ccccc2)C(C)C)cc1`: the composite z-score with Albumin (Bos taurus) was 0.56; in assay [2], 0.0271; in [3], -0.185; in assay [4] it was 0.239; in assay [5] it was 1.29; in assay [6] it was 0.247. In addition, the composite z-score is 1.29 with Sam68 (KHDRBS1), 0.43 in [7] and 0.736 in assay [8]. The composite Z-score in assay [1] is 3.28 (inactive).
On to `COC(=O)CC=C[C@@H](C)[C@@H](C=NOC[C@@H](O)[C@H]1O[C@@H]2OC(C)(C)O[C@@H]2[C@H]1O)NS(=O)(=O)c1ccc(C)cc1`, for which the composite z-score is -0.0786 with Albumin (Bos taurus); -0.215 in [2]; -0.289 in assay [3]; -0.0777 in assay [4]; -0.152 in assay [5]; -0.372 in [6]. Further, the composite z-score is 0.524 with Sam68 (KHDRBS1), 0.42 in [7] and -0.137 in assay [8]. In [1], the composite Z-score is -0.72 (inactive).
With `O=C1C[C@@H](O)[C@@H](O)[C@@H]2[C@@H]3C(=O)N(C[C@@H]4CCCO4)C(=O)[C@@H]3CC[C@H]12`, the composite z-score was 0.225 with Albumin (Bos taurus); 0.0197 in [2]; -0.203 in [3]; 0.0413 in assay [4]; 0.157 in [5]; -0.117 in assay [6]. Moreover, the composite z-score in the assay with Sam68 (KHDRBS1) is 0.354; in assay [7], 0.72; in assay [8] it was 0.186. Further, in assay [1], the composite Z-score was -0.472 (inactive).
For the molecule `COC(=O)C1=C(C)N(Cc2ccccc2)[C@]23O[C@](C(=O)OC)(C(=O)N2[C@@H]1c1ccccc1)C(C(=O)OC)=C3C(=O)OC`, the composite z-score was 0.387 with Albumin (Bos taurus); 0.201 in [2]; -0.0439 in [3]; 0.489 in [4]; 0.421 in assay [5]; -0.624 in assay [6]. The composite z-score in the assay on Sam68 (KHDRBS1) is 0.988; in [7] it was 0.503; in [8] it was 1.18. For the same molecule, in assay [1], the composite Z-score is -0.177 (inactive).
For `CCN1C(=O)[C@H]2[C@H]3[C@H](O)[C@H](O)CC(=O)[C@@H]3CC[C@H]2C1=O`, the composite z-score in the assay with Albumin (Bos taurus) was 0.4; in assay [2] it was -0.0377; in assay [3] it was -0.179; in assay [4], 0.0044; in assay [5], 0.304; in assay [6], 0.335. Moreover, the composite z-score came to 0.826 with Sam68 (KHDRBS1), 0.503 in assay [7] and 0.735 in assay [8]. The composite Z-score in [1] is -0.141 (inactive).
For the molecule `CCCCc1nc2c(c3c1C[C@H](C)OC3)CN(CCOc1ccccc1)CC2`, the composite z-score with Albumin (Bos taurus) was 0.674; in [2], 0.058; in assay [3] it was -0.11; in assay [4] it was 0.221; in [5] it was 0.686; in assay [6] it was 0.135. For the same molecule, the composite z-score with Sam68 (KHDRBS1) is 1.06; in [7], 0.726; in [8], 0.975. For the same molecule, the composite Z-score in assay [1] was 0.202 (inactive).
`CC(C)=CCCC(C)=CCON=C1C[C@@H](O)[C@@H](O)[C@@H]2[C@@H]3C(=O)N(c4ccc(F)cc4F)C(=O)[C@@H]3CC[C@H]12`: the composite z-score with Albumin (Bos taurus) was 0.477; in [2], 0.164; in assay [3], -0.0662; in assay [4] it was 0.514; in assay [5] it was 1.31; in assay [6], 0.402. Besides, the figures for the composite z-score (with Sam68 (KHDRBS1); in assay [7]; in [8]) were 1.24, 0.812 and 0.629, respectively. The composite Z-score in [1] was -0.356 (inactive).
As for `O=c1n(Cc2cc3c(cc2Cl)OCO3)c(=O)n2n1CC[C@@H]1C(=NOC[C@@H](O)COCc3ccco3)[C@H]3O[C@H]3[C@@H](O)[C@@H]12`, the composite z-score in the assay with Albumin (Bos taurus) is -0.0922; in [2], -0.0841; in assay [3], -0.0974; in assay [4], 0.351; in [5], -0.0175; in assay [6], 0.0735. In addition, the composite z-score is 0.175 in the assay with Sam68 (KHDRBS1), 0.57 in [7] and 0.392 in assay [8]. Further, the composite Z-score in assay [1] is -0.263 (inactive).
